Compound activity: PubChem, National Center for Advancing Translational Sciences (NCATS)
In the library only some 3.3% were active in any assay of this set; here they are far more common.
Sm TGR inh = blocks Schistosoma mansoni thioredoxin glutathione reductase; Q962Y6; purified TGR, DTNB reduction, TNB absorbance 405 nm; Potency, µM (doses to about 114 µM), for inactives: at the highest dose activity change, negative = inhibition, usual class: inhibitors; 360,000 compounds, 3% hits; AID 485364; further: on the % scale 0 is the no-effect control and ±100 the full control effect; nearly all actives have a fitted effect of over 60% in size
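First, TGR (20 nM dispensed) and NADPH were mixed with compound. Second, a 15 min room-temperature incubation followed. Third, further NADPH and then DTNB were added to start the reaction. Finally, TNB absorbance was monitored kinetically.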
LmPK inh = LmPK (Leishmania mexicana) enzyme inhibition. Q27686. purified LmPK, Kinase-Glo ATP luminescence, 1 h. Potency, µM (doses to about 57.5 µM), without a hit: at the highest dose activity change, negative = inhibition, most hits filed as inhibitors. 290,000 compounds, 0.37% hits. AID 1721; further: on the % scale 0 is the no-effect control and ±100 the full control effect
Target sequence (Q27686 whole entry, looked up): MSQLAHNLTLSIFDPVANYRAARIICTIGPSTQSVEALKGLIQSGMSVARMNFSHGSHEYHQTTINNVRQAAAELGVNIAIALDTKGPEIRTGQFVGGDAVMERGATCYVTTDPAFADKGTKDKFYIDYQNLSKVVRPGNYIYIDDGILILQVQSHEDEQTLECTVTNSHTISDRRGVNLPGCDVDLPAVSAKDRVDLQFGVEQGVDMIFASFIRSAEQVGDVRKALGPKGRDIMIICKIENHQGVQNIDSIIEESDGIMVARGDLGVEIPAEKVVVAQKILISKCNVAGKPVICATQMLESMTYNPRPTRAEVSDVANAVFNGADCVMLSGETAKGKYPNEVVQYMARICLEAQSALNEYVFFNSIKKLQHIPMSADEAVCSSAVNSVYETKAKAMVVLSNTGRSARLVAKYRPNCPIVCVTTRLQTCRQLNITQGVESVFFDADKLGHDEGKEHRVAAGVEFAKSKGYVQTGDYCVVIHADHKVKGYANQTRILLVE
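Screened at intermediate enzyme activity to detect both inhibitors and activators: LmPK at 0.1 nM, with a 0.5 nM enzyme column as activation reference. PEP 0.5 mM, ADP 0.1 mM; ATP detected by luminescence after 1 h.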
NS1 inh = influenza NS1 inhibition | AID 2326 | 270,000 compounds, 0.4% hits | Potency, µM (top dose mostly 46.1 µM), without a hit: at the top dose activity, positive = more growth; calls by dose curve; further: actives are rising curves; nearly all actives have a fitted effect of over 50% in size
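OD600 was taken as the measure of yeast growth restored by compound in an NS1-expressing S. cerevisiae strain. Cells had been washed out of glucose medium and diluted 1:100 into galactose -URA medium, pH 6.0.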
Tb PYK inh = T. brucei pyruvate kinase inhibition | Q57TT1 | 410,000 compounds, 0.12% hits | AID 624173 | Potency, µM (top dose mostly 76.8 µM), inactives show top-dose activity, negative = inhibition, actives largely listed as inhibitors | TbPYK enzyme, Kinase-Glo Plus ATP luminescence, 45 min; further: on the % scale 0 is the no-effect control and ±100 the full control effect; nearly all actives have a fitted effect of over 50% in size
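Luminescent Kinase-Glo Plus end-point after 45 min room-temperature reaction of T. brucei pyruvate kinase started with 130 uM ADP (final). Buffer TEA 50 mM pH 7.2 with KCl, MgCl2, BSA, Tween-20; titration-based qHTS with fitted concentration-effect curves.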
RE007 growth inh = less growth of the S. pombe RE007 Vpr strain. S. pombe RE007 Vpr strain, BacTiter-Glo ATP luminescence, 24 h. Potency, µM (top dose mostly 92.2 µM), without a hit: at the top dose activity change, negative = less growth, actives largely listed as inhibitors. 360,000 compounds, 0.21% hits. AID 651644; active means well fitted falling curve with a large enough effect; inconclusive means small, poorly fitted or top-dose-only effect; inactive means no such curve, though single readings can be large or run the other way; further: on the % scale 0 is the no-effect control and ±100 the full control effect; nearly all actives have a fitted effect of over 50% in size
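Fission yeast strain RE007, carrying one chromosomally integrated HIV-1 vpr copy, was seeded at OD 0.01 in PMG+AL medium with 23 nL pinned compound. After 24 h at 30 °C and 99% humidity, viability was read by BacTiter-Glo luminescence.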
SARS PLP yeast = inhibitors of SARS-CoV papain-like protease in yeast; S. cerevisiae expressing SARS-CoV PLpro, growth rescue; Potency, µM (series often up to 32.9 µM), inactives show at the highest dose activity, positive = growth rescue, usual class: activators; 330,000 compounds, 0.19% hits; calls by dose curve; further: 0% is about no effect; nearly all actives have a fitted effect of over 55% in size
The depositor's hits bear a star; ? = inconclusive; . = no result shown; [ ] = another dose, or the depositor's remark. Unless noted, the call rests on the fitted dose curve; in most records, active means well fitted curve in the direction sought with a large enough effect; inconclusive means small, poorly fitted or top-dose-only effect, or another doubt; inactive means no such curve, though single readings can be large; an effect the other way counts as inactive or inconclusive. Potency means the concentration at half of the fitted maximal effect.

SMILES	Sm TGR inh	LmPK inh	NS1 inh	Tb PYK inh	RE007 growth inh	SARS PLP yeast
CC(=O)Nc1ccc(S(=O)(=O)N(Cc2ccccc2)Cc2ccccc2)cc1	11%	.	.	-3%	.	.
CCc1cccc(NC(=O)C(c2ccccc2)N2Cc3ccccc3C2=O)c1 (stereo not drawn)	1%	.	.	-11%	.	.
CSc1nnc(C(C)(C)C)c(=O)n1/N=C/c1ccccc1	-15%	-1%	-6%	9%	-2%	1%
C=CCn1c(Cc2c(C)[nH]c3ccccc23)nnc1SCC(=O)NCc1ccc(F)cc1	32µM*	2%	-2%	-20%	3%	4%
O=C(NCc1ccco1)c1nc2nc(-c3cccs3)cc(C(F)(F)F)n2n1	32µM*	12%	6%	-14%	-2%	0%
Cc1ccccc1CNC(=O)C(=O)NCC(c1ccco1)S(=O)(=O)c1ccc(F)cc1 (stereo not drawn)	8.9µM*	.	.	2%	.	.
CC(=O)Oc1cccc(NC(=O)c2cccc(C(=O)Nc3cccc(OC(C)=O)c3)c2)c1	-1%	6%	6%	1%	2%	1%
COc1ccc(/C=C(/C(=O)c2cccs2)N2C=CC=CC2=C(C#N)C#N)cc1	0.28µM*	-5%	4%	-22%	0%	-23%
CC1CCc2c(sc3nnn(CC(=O)Nc4cccc(C(F)(F)F)c4)c(=O)c23)C1 (stereo not drawn)	2%	.	.	-2%	.	.
O=C(CSC1=NCCN1)c1ccccc1	.	.	-4%	.	.	.
Cc1ccc(C(c2cccc(Br)c2)c2c(C)[nH]c3ccccc23)s1 (stereo not drawn)	25µM*	.	.	-5%	.	.
O=C(C1=C[C@@H](C2CCCCC2)C[C@@H](OCCCCO)O1)N1CCOCC1	0%	-1%	0%	-1%	9%	0%
O=C(CSc1nccn1Cc1ccccc1)NC1CCCC1	-6%	-13%	5%	-1%	?	13µM*
CCOc1ccc(C2CC(=O)n3nc(-c4ccc(C)cc4)nc3S2)cc1 (stereo not drawn)	7%	.	.	2%	.	.
CN1C(=O)/C(=C/c2cc(C(C)(C)C)c(O)c(C(C)(C)C)c2)NC1=S	1µM*	5%	.	0%	3%	4%
COCCCNC(=O)c1ccc(C2SCC(=O)N2Cc2ccco2)cc1 (stereo not drawn)	?	2%	.	-3%	1%	1%
O=C(CCCN1C(=O)c2cccnc2Oc2ccc(Cl)cc21)NCc1ccccc1F	-11%	.	.	0%[15.4 µM]	.	.
C=CC[n+]1ccc(/C=C2\C=Cc3cc(C)ccc3N2CC)c2ccccc21	15%	?	.	-34%	32µM*	-39%
Clc1cccc(-c2nnc(-c3ccccc3)o2)c1	0%	25µM*	-37%	-10%	20µM*	-10%
O=c1c(-c2ccco2)[n+]([O-])c2ccccc2n1OCc1ccccc1	10µM*	-2%	11%	-1%	.	15%
Cn1c(NC(=S)Nc2ccccc2)nc2ccccc21	-19%	-6%	7%	-21%	1%	8.9µM*
CCCCN1C(=O)/C(=C/C=C2\Oc3ccccc3N2CC)SC1=S	-7%	1%	-6%	-8%	6%	-1%
CCOC(=O)C1=C(CN2CCN(c3ccccc3F)CC2)NC(=O)NC1c1ccc(OC)cc1 (stereo not drawn)	-2%	.	.	-4%	.	.
COc1ccc(S(=O)(=O)N2CCOC2CNC(=O)C(=O)NCCc2c[nH]c3ccccc23)cc1 (stereo not drawn)	-14%	-4%	9%	-11%	-6%	11%
COc1cc(/C=C2\N=C3CCCCCN3C2=O)ccc1O	56µM*	-10%	0%	8%	7%	0%
SMILES	Sm TGR inh	LmPK inh	NS1 inh	Tb PYK inh	RE007 growth inh	SARS PLP yeast
Cc1cccc(N(C)C(=O)CCS(=O)(=O)c2cccc3nonc23)c1	?	-12%	0%	4%	11%	-1%
O=C1CCCCc2sc(Br)c([N+](=O)[O-])c2N1	0.79µM*	0%	2%	3%	-1%	-1%
O=C1NC(=O)N(c2ccccc2F)C(=O)/C1=C/c1ccc(Oc2ccc([N+](=O)[O-])cn2)cc1	20µM*	2%	.	?	30%	-2%
O=C(CCl)N(C1CCCC1)C1CCS(=O)(=O)C1 (stereo not drawn)	16µM*	-2%	-1%	0%	-18%	1%
Cc1ccc(CCNC(=O)c2cc3n(n2)CCCN(Cc2ccc(C)cc2)C3=O)cc1	-4%	.	.	0%	.	.
COc1ccc(Nc2ccc(OC)cc2)cc1	40µM*	-12%	-4%	8%	-24%	-3%
Brc1ccc(C2Nc3cccc4cccc(c34)N2)s1	20µM*	-4%	-2%	-11%	-10%	2%
CCCSc1nc2c(c(=O)n(C)c(=O)n2C)n1C	11%	1%	0%	1%	.	-1%
N#C/C(=C\c1cc(O)c(O)c(O)c1)C(N)=O	13µM*	4%	1%	?	1%	1%
COc1ccc(-c2nc3c(c4c2C[C@H](c2ccccc2)OC4)CN(C(=O)NCc2ccco2)CC3)c(C)c1	.	2%[11.5 µM]	.	.	.	.
COc1cccc(CN2CCNC(=O)C2CC(=O)NCCCN2CCCC2=O)c1 (stereo not drawn)	18µM*	-3%	11%	-4%	-8%	4%
COc1cc2c(cc1OC)C1=C(C#N)COCN1CC2	20µM*	2%	13%	-8%	5%	2%
CCSc1ncc(Cl)c(C(=O)N2CCN(c3ccc(OC)cc3)CC2)n1	0%	.	.	1%	.	.
N=C1/C(=C/c2coc3ccccc3c2=O)C(=O)N=C2SC(c3ccco3)=NN12	10µM*	7%	0%	-6%	10µM*	1%
Cc1[nH]c2ccc(OCc3ccccc3)cc2c1CCN	25%	5%	12%	1%	17%	-10%
COc1ccc(NC(=O)c2oc3ccc(S(=O)(=O)N4CCC5(CC4)OCCO5)cc3c2C)cc1	1%	5%	11µM*	-7%	14%	-2%
COc1ccc(OC)c(C2CC(=O)c3c([nH]c(C(=O)OCC4CCCO4)c3C)C2)c1 (stereo not drawn)	0%	8%	-54%	5%	5%	5%
O=C(NCc1ccccc1Cl)C(=O)NCC(c1ccco1)S(=O)(=O)c1cccs1 (stereo not drawn)	32µM*	.	.	1%	.	.
O=C(/C=C/c1ccccc1)NCc1ccco1	0%	3%	-2%	1%	-15%	-1%
O=C(O)c1cc(-c2ccc(/C=C3/SC(=S)N(Cc4ccccc4)C3=O)o2)ccc1Cl	25µM*	8%	.	-13%	3%	3%
Cc1cccc(COc2ccc(-c3cc(C(F)(F)F)n4nc(C)cc4n3)cc2)c1	-6%	.	.	-2%	.	.
Cc1ccc(-c2c3c(=O)n(C)c(=O)n(C)c3cn2Cc2ccccc2)cc1	45µM*	7%	0%	-8%	5%	0%
COc1ccc(NC(=O)CC2C(=O)N(c3cccc(OC)c3)C(=O)N2Cc2ccco2)cc1 (stereo not drawn)	45µM*	3%	-3%	2%	5%	-1%
COc1ccc(S(=O)(=O)Cc2ccc(C(=O)N3CCC(C(N)=O)CC3)o2)cc1	-19%	6%	?	-2%	-3%	-2%
COc1ccc(C2CC(c3ccccc3)=NN2C(=O)COC(=O)c2cccnc2Cl)cc1 (stereo not drawn)	-5%	1%	?	-4%	8%	1%
